Measured values: PubChem BioAssay AID1851 (National Center for Advancing Translational Sciences (NCATS), 2009)
About 5,100 (32%) of roughly 16,000 compounds were called active. Roughly 25% stayed inconclusive and do not appear here. This is one part of the list. Unmarked numbers belong to inactive results. Calls follow the shape of the dose curve; as a rule, active = well fitted curve in the direction sought with a large enough effect; inconclusive = small, poorly fitted or top-dose-only effect, or effect the other way; inactive = no such curve, though single readings can be large or run the other way.

target: Cytochrome P450 3A4 (Homo sapiens) (UniProt P08684); test: Cytochrome panel assay with activity outcomes; conditions: recombinant CYP, pro-luciferin dealkylation, luminescence, p450-cyp3a4; series mostly up to 57.1 µM; activity, negative = inhibition: at the top concentration
Sequence (P08684 whole entry, looked up): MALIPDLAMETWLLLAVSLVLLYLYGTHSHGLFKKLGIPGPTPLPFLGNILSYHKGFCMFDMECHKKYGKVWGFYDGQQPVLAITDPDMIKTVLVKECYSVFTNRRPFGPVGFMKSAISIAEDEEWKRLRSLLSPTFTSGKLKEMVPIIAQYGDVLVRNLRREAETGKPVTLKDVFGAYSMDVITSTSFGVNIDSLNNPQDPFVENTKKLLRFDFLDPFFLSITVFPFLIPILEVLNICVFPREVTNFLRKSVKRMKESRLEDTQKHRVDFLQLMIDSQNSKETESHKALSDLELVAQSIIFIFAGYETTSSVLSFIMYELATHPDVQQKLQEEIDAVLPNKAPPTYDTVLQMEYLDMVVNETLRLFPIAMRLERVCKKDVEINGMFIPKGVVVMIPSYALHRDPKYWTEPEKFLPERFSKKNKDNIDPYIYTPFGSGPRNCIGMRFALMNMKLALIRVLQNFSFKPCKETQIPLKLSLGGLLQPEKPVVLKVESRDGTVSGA
% is scaled to controls: 0 for no effect and ±100 for the full control effect.

SMILES | activity, negative = inhibition | AC50
COc1ccccc1CN1CCC2(CC1)CCN(C(C)=O)CC2 | -8.53% | –
C=CCNC(=O)/C(=C\c1ccc2c(c1)OCO2)NC(=O)c1ccc(Br)cc1 | – | 0.447 µM (active)
CCOC(=O)c1ccc(N/C(=N\S(=O)(=O)c2ccccc2C)c2ccccc2)cc1 | – | 2 µM (active)
CCCN(CCC)CCNC(=O)C1CCCN(S(=O)(=O)c2ccc3c(c2)oc(=O)n3C)C1 (stereo not drawn) | -19.5% | –
Cn1c(=S)c2[nH]c(SCCCc3ccccc3)nc2n(C)c1=O | -26.2% [at 11.4 µM] | –
CCOc1nc(NC(C)C)nc(NC(C)C)n1 | -2.02% | –
CCCC(=O)Nc1cc(-c2cn3cccnc3n2)ccc1OC | -20% | –
C=CCOc1ccc(CNC(C)(C)CO)cc1OCC | 2.18% | –
COc1ccc(C(=O)N2CCC3(CC2)CN(C(=O)NC(C)C)C3)cc1 | -12.2% | –
S=C(Nc1ccccc1)Nc1ccc(OCc2ccccc2)cc1 | – | inactive
O=C(NC(=S)Nc1ccc2c(c1)OCO2)c1ccccc1 | – | 0.631 µM (active)
COc1ncc2nc(-c3ccc(Cl)cc3)c(=O)n(C[C@H]3CCCO3)c2n1 | – | 10 µM (active)
CCCCN(CC)C(=O)Cc1ccccc1OC | – | 15.8 µM (active)
Cc1ccc(C(=O)NNC(=S)NC(=O)c2ccc(Cl)cc2)cc1 | – | 14.1 µM (active)
Oc1c(CN2CCN(c3ccccc3)CC2)cc(Br)c2cccnc12 | 0.931% [at 11.4 µM] | –
N[C@H](C(=O)O)[C@@H](O)c1cnc[nH]1 | -12.3% [at 11.4 µM] | –
C#CCSc1nncn1C(=O)/C=C/c1ccccc1 | -0.406% [at 2.29 µM] | –
CS(=O)(=O)Nc1cccc(-c2nc(NCc3cccs3)c3ccccc3n2)c1 | – | 3.16 µM (active)
C=CCOc1ccccc1OC[C@H](O)CNC(C)C | -0.918% [at 25.6 µM] | –
COCCNC(=O)c1ccc2c(c1)ncn2-c1ccc(F)c(F)c1 | -10.9% | –
O=C(c1cc(C(F)(F)F)cc(C(F)(F)F)c1)N1CCC2(CC1)CN(c1ccncc1)C2 | -5.48% | –

SMILES | activity, negative = inhibition | AC50
Cc1cc(C)cc(NC(=O)N2CCCC2C(=O)Nc2ccc(-n3cnnn3)c(C)c2)c1 (stereo not drawn) | – | 5.01 µM (active)
COc1ccc2c(c1)CCCC21NC(=O)N(CC(N)=O)C1=O (stereo not drawn) | -13.8% | –
Cc1ccc(NCC(=O)N/N=C/c2ccc(OC(=O)c3ccco3)cc2)cc1 | – | 17.8 µM (active)
CCOc1c(Cl)cc(C(=O)Nc2ccccc2-c2ccccc2)cc1Cl | – | 14.1 µM (active)
O=c1c(-c2ccccc2)nc2cnc(N3CCNCC3)nc2n1C1CC1 | – | 12.6 µM (active)
CCOc1ccccc1NC(=O)C1=C(C)NC(=O)NC1c1cccc(OC)c1OC (stereo not drawn) | – | 3.98 µM (active)
c1ccc(-c2ccc3c(c2)c2c4n3CCN=C4CCC2)cc1 | -17.2% | –
COC(=O)[C@@H]1C[C@H]1[C@@H](NC(=O)c1cc(C)nn1C)c1ccccc1 | – | 10 µM (active)
Cc1ccc(C(=O)Nc2ccc(Cc3ccncc3)cc2)cc1[N+](=O)[O-] | – | 0.355 µM (active)
CC1(C)[C@@H]2CC[C@]1(CC(=O)O)[C@H](Cl)C2 | -12.3% [at 11.4 µM] | –
COc1ccccc1-c1cc(Nc2ccn[nH]2)ncn1 | – | 3.98 µM (active)
CCCn1nc(Oc2nc(NCC)nc(NCC)n2)ccc1=O | -15% | –
COC(=O)Cn1c(=O)c2c(nc(Br)n2Cc2ccccc2Cl)n(C)c1=O | -4.19% [at 2.29 µM] | –
N#Cc1c(-n2ccnc2)cccc1-n1ccnc1 | – | 2 µM (active)
O=C(CSc1ncnc2nc[nH]c12)c1ccccc1 | -16.5% [at 11.4 µM] | –
CCCC(=O)Nc1nnc(CCN2CCCCC2)s1 | 1.59% | –
COC(=O)c1cc2c(ccn2-c2ccc(F)cc2)n1CC(C)C | 12.9% | –
O=C(NCCO[N+](=O)[O-])c1cccnc1 | -5.81% | –
COc1cc(C(=O)NCCC(C)C)c([N+](=O)[O-])cc1OC | – | 15.8 µM (active)
N=C(N)S[C@H]1c2ccccc2-c2cc([N+](=O)[O-])ccc21 | – | 5.01 µM (active)
C=CCNc1nc(-c2ccc(Cl)cc2)cs1 | – | 14.1 µM (active)

SMILES | activity, negative = inhibition | AC50
COc1ccc(NC(=O)N2CCCC2C(=O)Nc2ccccc2)cc1 (stereo not drawn) | -9.78% | –
COc1cccc(Cn2c(=O)c(-c3cc(F)cc(F)c3)nc3cnc(N4CCN(C)CC4)nc32)c1 | – | 25.1 µM (active)
COc1ccc(C(=O)N2CCC3(CCCN(Cc4ccncc4)C3)CC2)cc1 | – | 7.94 µM (active)
O=C(O)CCSC1=NCCN1 | -3.67% [at 11.4 µM] | –
CCOC(=O)c1c(NC(=O)/C=C/c2ccc3c(c2)OCO3)sc(C)c1C | 18% | –
Clc1ccccc1-c1nc(Nc2ccncc2)c2ccccc2n1 | – | 3.98 µM (active)
Nc1nc(Sc2ccc([N+](=O)[O-])c3nonc23)c2[nH]cnc2n1 | -24.7% [at 11.4 µM] | –
CS(=O)(=O)Nc1cccc(-c2ccc3ncnc(Nc4ccccc4)c3c2)c1 | – | 10 µM (active)
NS(=O)(=O)c1cc(C(=O)O)c(O)c2ccccc12 | -3.6% [at 11.4 µM] | –
O=C(Oc1ccccc1[N+](=O)[O-])c1cccnc1 | -15.4% | –
CCOC(=O)c1sc2nc3c(cc2c1N)COC(C(C)C)C3 (stereo not drawn) | 10.5% | –
COc1ccc(CC(=O)O/N=C(\N)Cc2ccc(OC)cc2)cc1 | – | 10 µM (active)
CCCCN(C)CCCNC(=O)CCn1nc(-c2ccccc2)ccc1=O | 20.3% | –
O=C(Nc1cccc(F)c1)N1CCC2(CC1)CCN(C(=O)c1cnccn1)CC2 | 7.18% | –
C/C(CCN1CCc2nc(-c3ccccc3)c(-c3ccccc3)cc2C1)=N\O[C@@H](C)c1cn([C@@H]2COC[C@@H]2O)nn1 | -37.3% [at 11.4 µM] | –
Cn1c(C(F)(F)F)nc2c(=O)oc3ccccc3c21 | -20.1% | –
COc1ccccc1-c1nc(NCc2cccnc2)c2ccccc2n1 | – | 10 µM (active)
Cc1ccccc1CSc1nnc(-c2cccs2)n1Cc1ccco1 | – | 4.47 µM (active)
Cc1cc(-c2ccccc2)[nH]c(=O)c1S(=O)(=O)c1ccc(Cl)cc1 | -12.9% | –
Cn1c(=O)n2n(c1=O)[C@H]1[C@H](O)[C@H]3O[C@@H]3/C(=N/OCc3ccccc3)[C@@H]1CC2 | -26.2% [at 11.4 µM] | –
Cc1cc(NC(=O)Nc2ccc(N(C)C)cc2)c2cc(F)cc(F)c2n1 | – | 6.31 µM (active)
